Measurements reported in PMC4336329 (PLoS ONE, 2015).
The whole screen tested about 310,000 compounds, of which about 14,000 (4.5%) showed an effect of 50% or more. Effects have a minus sign here. The entries come from a sample that favours strong results as a whole.

biological target: human ether-à-go-go-related gene (hERG) potassium channel (human, UniProt Q12809); assay: primary screen, population patch clamp on CHO cells stably expressing hERG; higher = less effect of the substance
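Also: peak tail current of the secondary pulse compared with the same well before compound.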

Chain of human ether-à-go-go-related gene (hERG) potassium channel (Q12809 whole entry, looked up): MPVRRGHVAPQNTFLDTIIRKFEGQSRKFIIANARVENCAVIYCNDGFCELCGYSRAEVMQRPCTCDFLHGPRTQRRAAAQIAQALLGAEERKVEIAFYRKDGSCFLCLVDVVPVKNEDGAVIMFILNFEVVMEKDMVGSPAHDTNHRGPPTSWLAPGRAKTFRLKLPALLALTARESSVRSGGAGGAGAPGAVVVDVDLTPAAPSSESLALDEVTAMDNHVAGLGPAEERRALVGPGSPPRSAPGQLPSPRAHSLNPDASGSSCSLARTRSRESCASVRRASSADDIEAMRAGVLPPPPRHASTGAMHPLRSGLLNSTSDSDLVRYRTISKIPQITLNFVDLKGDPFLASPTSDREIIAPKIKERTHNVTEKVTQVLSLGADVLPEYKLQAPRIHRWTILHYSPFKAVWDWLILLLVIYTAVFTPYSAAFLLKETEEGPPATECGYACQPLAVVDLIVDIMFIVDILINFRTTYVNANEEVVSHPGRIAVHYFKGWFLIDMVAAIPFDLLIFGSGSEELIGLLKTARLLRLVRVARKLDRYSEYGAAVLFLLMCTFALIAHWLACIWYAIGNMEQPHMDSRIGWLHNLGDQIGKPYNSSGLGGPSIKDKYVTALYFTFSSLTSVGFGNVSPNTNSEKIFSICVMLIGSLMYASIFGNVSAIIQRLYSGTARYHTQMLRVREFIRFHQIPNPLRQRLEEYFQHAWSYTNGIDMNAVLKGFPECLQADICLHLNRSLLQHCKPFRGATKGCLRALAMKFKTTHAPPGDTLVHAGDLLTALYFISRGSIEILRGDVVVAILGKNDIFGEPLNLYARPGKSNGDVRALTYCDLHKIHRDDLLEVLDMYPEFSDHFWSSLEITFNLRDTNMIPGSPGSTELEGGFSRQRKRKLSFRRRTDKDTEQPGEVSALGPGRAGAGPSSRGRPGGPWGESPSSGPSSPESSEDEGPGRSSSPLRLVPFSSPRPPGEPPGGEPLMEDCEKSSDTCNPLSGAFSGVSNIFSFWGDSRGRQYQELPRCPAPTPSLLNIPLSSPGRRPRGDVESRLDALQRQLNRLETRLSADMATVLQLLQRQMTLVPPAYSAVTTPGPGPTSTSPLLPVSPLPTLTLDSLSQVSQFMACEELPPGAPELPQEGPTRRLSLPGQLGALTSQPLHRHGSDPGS

SMILES	hERG current change (%, negative = inhibition) at 10uM
Cc1c(CN2CCC(CO)(CCOc3ccccc3)CC2)[nH]c2c(Cl)cccc12	-60.5%
CC(C)(C)c1cc(CN2CCC(O)CC2)cc(C(C)(C)C)c1O	-70.1%
O=C(Oc1c(Br)cc(C(=S)N2CCOCC2)cc1Br)c1ccc(Cl)cc1	11.3%
Fc1ccc(NC(=S)Nc2cccnc2)c(F)c1F	20.1%
CC(C)NC(=O)[C@]1(C)CCC[C@@]2(C)C3CC[C@@]4(C)C[C@]3(CCC21)CC4=O (some centres unmarked)	6.23%
CCOc1cc2c(cc1OCC)-n1cccc1C(c1cccc(F)c1)NC2.Cl (centres unmarked)	-14.8%
CCCCOC(=O)NC(NCC(O)c1ccccc1)(C(F)(F)F)C(F)(F)F (centres unmarked)	6.78%
CCCn1nnnc1NCc1ccc(OC)cc1	15.3%
Oc1ccc(N=Nc2cccc(C(F)(F)F)c2)cc1C=Nc1ccc(N2CCOCC2)cc1	15.6%
CN1C(=O)C(C)(C)c2cc(S(=O)(=O)N3CCCC(C(=O)NCc4ccc(Cl)cc4)C3)ccc21 (centres unmarked)	-8.2%
O=C(NCCCN1CCOCC1)C1CCN(S(=O)(=O)c2cccc(C(F)(F)F)c2)CC1	-9.45%
O=[N+]([O-])c1ccc(OCC(O)CN(C2CCCCC2)C2CCCCC2)cc1 (centres unmarked)	-75.8%
O=C(/C(=C/c1ccc(Cl)cc1)c1nc2ccccc2[nH]1)c1cccs1	2.82%
Cc1cc(C(=O)Nc2ccc(S(=O)(=O)N3CCCC3)cc2)no1	23.6%
O=[N+]([O-])c1cccc2c(N3CCOCC3)ccnc12	-17.6%
CCO.N#Cc1c(SC(C(=O)O)c2ccccc2)nc2c(c1-c1cccs1)CCCC2 (centres unmarked)	25.2%
CSCCC(NS(=O)(=O)c1ccccc1F)C(=O)Nc1ccncc1 (centres unmarked)	-10.8%
Cc1ccc(C(=O)NCCc2ccc(S(N)(=O)=O)cc2)o1	16.1%
CC1(C)Cc2c(cnn2-c2ccccc2)C(NC(=O)CCCn2cncn2)C1 (centres unmarked)	-1.88%
CCOC(=O)N1CCC(N2Cc3cccc(C(=O)Nc4c(C)cccc4CC)c3C2=O)CC1	-77.1%
CCN(CC)S(=O)(=O)c1ccc(Oc2ccc(S(=O)(=O)N(CC)CC)cc2)cc1	-22.7%
C=CCOc1ccc(CN(C)CC(O)COc2ccc(CCC(C)=O)cc2)cc1 (centres unmarked)	-63.6%
Cc1c(C)n(C)c2ccc(C(=O)NCCCN3CCN(c4ccc(F)cc4)CC3)cc12	-66.6%

SMILES	hERG current change (%, negative = inhibition) at 10uM
CCCCC1CC(C)(C(=O)CSc2nc3ccccc3s2)OC1=O (centres unmarked)	-0.178%
O=C(OCC(=O)N1CCN(C(=O)c2ccco2)CC1)c1cc(-c2ccc(F)cc2)nc2ccccc12	-59.4%
Cc1ccccc1-n1ncc2c1CC(C)(C)CC2NC(=O)CSc1ccncc1 (centres unmarked)	-8.26%
CCCc1nc2c([nH]1)c(=O)n(C)c(=O)n2C	15.8%
Cc1cc(C)cc(NC(=O)N2C3CCCC2CC(NC(=O)C2CC2)C3)c1 (centres unmarked)	17%
CCOC(=O)c1sc(N(Cc2ccccc2)C(=O)COC(=O)c2cnccn2)nc1C	0.26%
O=C(CN1CCN(c2ncc(C(F)(F)F)cc2Cl)CC1)Nc1ccc2c(c1)OCO2	-37.7%
Nc1ccccc1Cl	10.3%
O=c1c2ccccc2nc(-c2ccc(Cl)cc2)n1C1CCS(=O)(=O)C1 (centres unmarked)	-2.23%
COc1ccccc1NC(=S)N(c1ccccc1)C(C)C	6.18%
Cn1c(CCN2CCOCC2)nc2cc(NS(=O)(=O)c3ccccc3)ccc21	-1.84%
Cc1ccc2cc(CCNC(=O)c3cccc([N+](=O)[O-])c3)c(=O)[nH]c2c1	-20.2%
COc1cc(NC(=O)CN2CCN(CC(=O)Nc3ccccc3OC)CC2)cc(OC)c1	0.0651%
COc1ccc(C)cc1NC(=O)CN1CCN(CC(=O)Nc2ccccc2F)CC1	-48.7%
COC(=O)C1CCN(C(=O)Cc2ccc(OC)c(OC)c2)CC1	0.292%
O=C(Nc1ccc(F)c(Cl)c1)c1cccnc1	-65.9%
CN1C(C(=O)NCc2cccc(Br)c2)CC2Cn3c(nc4cc(Cl)c(Cl)cc43)C21 (centres unmarked)	-75.8%
COc1ccc(C(=O)Nc2ccc(SC(F)F)cc2)cc1	-2.14%
CSc1ccccc1NC(=O)CN(Cc1ccccc1)S(C)(=O)=O	4.1%
CN(CCOc1cccc2ccccc12)Cc1ccccc1.O=C(O)C(=O)O	0.659%
Cn1c(O)c(C=NC2C(=O)C3(C)CCC2C3(C)C)c(=O)n(C)c1=O (centres unmarked)	-0.548%
Cc1[nH]n(-c2ccccc2)c(=O)c1N=Nc1ccc(C(=O)O)cc1	25.7%
COc1ccc(CCNC(=O)c2cc3c(=O)n4ccccc4nc3n(CCCN3CCOCC3)c2=N)cc1	-79%

SMILES	hERG current change (%, negative = inhibition) at 10uM
COc1cc(C)ccc1OCCOCCOc1ccc([N+](=O)[O-])cc1	-54.8%
Cc1ccc(S(=O)(=O)N(C)C)cc1NC(=O)C(C)N(C)CCOc1ccc(Cl)cc1 (centres unmarked)	-26.7%
CN(CC(=O)Nc1ccccc1Cl)C(=O)CSc1nnc(-c2ccco2)o1	-7.79%
COC(=O)C(NC(=O)c1ccco1)(Nc1nc(C2CC2)cs1)C(F)(F)F (centres unmarked)	11.7%
C/C(=N\NC(=O)CNc1cccc2ccccc12)c1ccc(Br)s1	6.57%
O=C(CN1CCOCC1)Nc1cccc(C(F)(F)F)c1	-3%
Cc1csc(NC(=O)c2ccc3c(c2)OCO3)n1	-0.0676%
O=C(CCn1c(=O)oc2ccccc21)NCCCN1CCN(c2ccc(F)cc2)CC1	-66.2%
Nc1[nH]c2cc([N+](=O)[O-])ccc2c1-c1ccccn1	20.1%
COc1ccccc1N1CCN(CC(O)COc2ccc3c(C)cc(=O)oc3c2)CC1 (centres unmarked)	-24.7%
COc1ccc(CN2CCN(C(C)C(=O)N3CCc4ccccc43)CC2)cc1OC (centres unmarked)	-74%
O=S(=O)(c1ccccc1F)N1CCN(CCc2ccccc2)CC1	-5.81%
CC1(C)NC(=O)N(CCCC(=O)Nc2ccc(C(F)(F)F)cc2)C1=O	-16.9%
COc1ccccc1NNC(=O)C(O)(c1ccccc1OC)c1ccccc1OC	20.2%
CC1=C(C)CS(=O)N(S(=O)(=O)c2ccccc2)C1 (centres unmarked)	-16.3%
Cc1ccc(C(C(=O)NC2CCCCC2)N(C(=O)c2csnn2)C2CCCC2)o1 (centres unmarked)	-7.71%
N#CCCN(Cc1cccnc1)C(=O)Nc1ccccc1	-3.06%
COc1ccc(S(=O)(=O)N2CCOCC2)cc1NC(=O)CSc1cccc[n+]1[O-]	-3%
Cc1ccc(C2(c3ccccc3)NC(=O)N(CC(=O)NCc3ccco3)C2=O)cc1C (centres unmarked)	-50.4%
CCOC(=O)c1ccc(NC(=O)N2CCCCC2)cc1	3.33%
COc1ccccc1N1CCN(C(=O)c2cc(C)oc2C)CC1	21%
COc1ccc(Cl)cc1S(=O)(=O)N(C)CC(=O)NCc1ccccn1	17.8%
CC(CN1CCCCC1)OC(=O)c1ccc(Cl)cc1.Cl (centres unmarked)	-36.4%

SMILES	hERG current change (%, negative = inhibition) at 10uM
Cc1ccc(OCC(=O)N(C)CC(=O)Nc2ccc(F)cc2)c([N+](=O)[O-])n1	-24.2%
O=C(Nc1ccc(N2CCCCC2)cc1)c1cccnc1	4.6%
CCOC(=O)c1ccc(NC(=O)C2CC2)cc1	-18.4%
O=C(c1ccc([N+](=O)[O-])s1)N1CCN(c2cccc(Cl)c2)CC1	-66.1%
COc1cc(SC)ccc1C(=O)Nc1ccc2c(c1)OCCO2	-18.4%
COc1cccc(CC2(CO)CCN(Cc3cnc(-c4cccc(C)c4)nc3)CC2)c1	-19.9%
O=C(COC(=O)c1cccc(-n2cnnn2)c1)c1ccc(F)cc1	-0.561%
COc1cccc(CN2CCN(Cc3cccc4c3OCO4)CC2CCO)c1 (centres unmarked)	-23.2%
CCc1nn(C(C)C(=O)NCCN2CCN(c3cccc(C)c3C)CC2)c(=O)c2cc3occc3n12 (centres unmarked)	-65.3%
C=CCSc1nnc2n(-c3ccccc3OC)c(=O)c3c4c(sc3n12)CCC4	-64.5%
O=C(NC1CC2CCCC(C1)N2S(=O)(=O)c1ccccc1)C1CCCCC1 (centres unmarked)	-2.61%
CCCc1cc(=O)[nH]c(SCC(=O)N(CC)Cc2ccccc2)n1	7.9%
CCN(CC)c1ccc(/C=N/N2CCN(c3ccccc3OC)CC2)cc1	14.4%
NC(=O)c1nn(Cc2ccccc2)c(=O)c2ccccc12	4.12%
COc1ccc(CC(=O)NCc2nnc(SCC(=O)Nc3nccs3)n2-c2ccccc2)cc1	2.7%
O=C(NCc1ccc2c(c1)OCO2)C1CCC(=O)N1C1CCCCC1 (centres unmarked)	-9.26%
COC(=O)COc1ccc2c(-c3cccc([N+](=O)[O-])c3)cc(=O)oc2c1	-31.8%
CCn1c(=S)sc2c(=O)n(-c3ccccc3)c(SC)nc21	-11.2%
Cc1ccc(N2CC(NC(=O)C(=O)c3c(C)[nH]c4ccccc34)CC2=O)cc1C (centres unmarked)	-10.1%
CC1CCCC(NC(=O)c2cccc(N3CCCC3=O)c2)C1C (centres unmarked)	-13.5%
